Reference: PubChem BioAssay (NCI)
“And” between values parts separate entries of the source, which are not always exact repeats. Equal entries are not always repeated. About 83,000 compounds went through this panel and 20% of them were active in at least one assay; those are over-represented in the sample as a whole.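 Interpretation: 100, growth as untreated; towards 0, rising growth inhibition; 0, no net growth; 0 to -100, cell death. Compounds scoring below 10 were considered active.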 The source made the active and inactive calls.

Test system: MDA-MB-468 breast
Assay: NCI-60 one-dose screen, 48 h (100 = growth as untreated, 0 = no growth, -100 = all killed)
Details: 10 µM unless noted

Compound | growth
COC(=O)[C@H]1[C@H]2C[C@@H]3c4[nH]c5cc(OC)ccc5c4CCN3C[C@H]2C[C@@H](OC(=O)/C=C/c2cc(OC)c(OC)c(OC)c2)[C@@H]1OC | 9.21% (active)
CCCc1n(Cc2ccc3ccccc3c2)cc[n+]1Cc1ccc2ccccc2c1 | -45.4% (active)
COCCn1cc(-c2nc(-c3cn(CCOC)c4ncccc34)cs2)c2ccccc21 | -17.4% (active)
Cc1ccc(Cl)cc1N1C(=O)CC(Sc2ccccc2N)C1=O (stereo unspecified) | 108% (inactive)
C=CCN1C(=O)/C(=c2\sc3n(c2=O)NC2C(N=3)N(CC)C(=O)N2CC)c2ccccc21 (stereo unspecified) | 44.6% (inactive)
Cc1cc(Nc2nc(-c3ccc(F)cc3)nc3ccccc23)n[nH]1 | 58.2% (inactive)
COc1ccc(-n2nc(C)c3c(Nc4ccc(NC(=O)Nc5cc(C(F)(F)F)ccc5F)cc4)ncnc32)cc1 | 29.6% (inactive)
O=C(Oc1ccc(CCl)cc1)c1ccccc1 | -62.7% (active)
COc1ccc(/C=C(/C(=O)N2CCN(Cc3ccccc3)CC2)c2cc(OC)c(OC)c(OC)c2)cc1O | 20.4% (inactive)
O=[N+]([O-])c1c(Cl)ncnc1Cl | 101% (inactive)
O=C1N(Cc2ccccc2Cl)c2ccccc2C12NN=C(c1ccccc1)S2 (stereo unspecified) | 57.2% (inactive)
COC(=O)C(C)Oc1ccc(OC#N)cc1 (stereo unspecified) | 99% (inactive)
CN(C)CCCn1c2c(c3ccc(N4CCNCC4)cc3c1=O)C(=O)c1ccccc1-2 | -17.2% (active)
COc1cccc2nc(Nc3cccc(NC(=O)c4ccc(N5CCN(C)CC5)c(C(F)(F)F)c4)c3)ccc12 | 20.2% (inactive)
CCOC(=O)Cc1cnn(C)c1NC(=O)c1ccc(Cl)cc1NC(C)=O | 89.9% (inactive)
COc1cc(C(=O)N/N=C/c2cccc([N+](=O)[O-])c2)cc(OC)c1OC | 6.95% (active)
O=C(/C=C/c1ccccc1Br)c1cccc(OCCCCOc2cccc(C(=O)/C=C/c3ccccc3Br)c2)c1 | 95.4% (inactive)
c1ccc(Nc2nc3c(s2)CCc2c[nH]cc2-3)nc1 | 83.6% (inactive)

Compound | growth
COc1ccc2c(c1)O/C(=C\c1ccc([N+](=O)[O-])o1)C2=O | -46.5% (active)
[B-][N+](CC)(CC)c1ccccc1 | 104% (inactive)
COc1cccc(-c2cc3c(O)cc(C#N)cc3[nH]2)c1 | 102% (inactive)
O=S(=O)(Oc1ccc(Br)cc1)c1ccc(Cl)cc1 | 105% (inactive)
CCN(CC)CCNc1cc(-c2cccc(OC(F)(F)F)c2)nc2ccc(N3CCCC3)cc12 | 28.6% (inactive) and -38.3% (active) and 0.911% (active)
CCOC(=O)c1[nH]c2cc(Cl)ccc2c1[C@@H](C(=O)NC(C)(C)C)N(CC)C(=O)CCCCC#Cc1cccc2c1CN(C1CCC(=O)NC1=O)C2=O (stereo partly specified) | -14.3% (active)
Cn1c2ccccc2c2c3c(c4c5cccnc5[nH]c4c21)C(=O)N(O)C3=O | 0.0154% (active)
C[C@@H]1C[C@@H]([C@@H](CC2CC(=O)NC(=O)C2)OC(=O)CC(=O)c2ccccc2)C(=O)[C@@H](C)C1 | 10.9% (inactive)
CN1CCN(S(=O)(=O)O[C@@H]2C(=O)N(c3cc4c5ccccc5ccc4c4ccccc34)[C@H]2c2ccc(F)cn2)CC1 | 90.8% (inactive)
CN(C)CCCOc1ccc(C(=C(c2ccccc2)C2CCCC2)c2ccc(OCCCN(C)C)cc2)cc1 | -78.9% (active)
Cc1nn(-c2ccccc2)c(-n2ccnc2)c1/C=N/Nc1nc(-c2ccc(Cl)c(Cl)c2)cs1 | -8.71% (active)
Cc1cn(-c2nc3c(c(NCc4ccccc4)n2)COCC3)c2cccc(C(N)=O)c12 | 114% [0.5 µM] (inactive)
CCCCCCCC/C=C/CCCCCCCC1=NC(C)(C)CN1CC(C)O (stereo unspecified) | 46.7% (inactive)
CN(C)CCCNC(=O)c1cncnc1Nc1ccc(OCc2cccc(F)c2)c(Cl)c1 | -7.83% (active)
COc1cc(F)c(F)c(Nc2ccc(I)cc2F)c1NS(=O)(=O)C1(C[C@H](O)CO)CC1 | 67.4% (inactive)
CC(=O)OCC1O[C@@H](OC(C)=O)[C@@H](NC(=O)NS(=O)(=O)c2ccccc2)C(OC(C)=O)[C@@H]1OC(C)=O (stereo partly specified) | 107% (inactive)
Nc1ccc(-c2cccs2)cc1NC(=O)c1ccc(CCCC(=O)Nc2ccc(C3CC3N)cc2)cc1 (stereo unspecified) | 69.6% (inactive)
CC1=C2[C@@H](CC1)[C@]1(C)O[C@@](c3ccccc3)(C[C@H]1OC(=O)CO)[C@H]2OC(=O)/C=C/c1ccccc1 | 91.1% (inactive)
